Assay results from PubChem BioAssay (NCI).
About 83,000 compounds went through this panel and 20% of them were active in at least one assay; those are over-represented in the sample as a whole.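 Negative percent growth values reflect cell death: -40 means 40% of the cells present at the start died, and -100 means all died.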 Calls of active or inactive are those of the source. Rule for the calls: active = growth percent below 10; inactive = the rest.

System: NCI-H322M lung
Test: NCI-60 one-dose screen, 48 h (100 = growth as untreated, 0 = no growth, -100 = all killed)
Details: 10 µM unless noted

Row | SMILES | growth
1 | COc1ccc(N=C2CSc3nnc(-c4cc(F)c(Cl)cc4Cl)n3N2)cc1 | 6.08% (active)
2 | Nc1c(C(=O)Nc2cccc(Cl)c2)sc2nc3c(cc12)C(=O)CCC3 | 71.8% (inactive)
3 | COc1ccc(CNc2c3ccccc3nc3ccc(OC)cc23)cc1 | 23.5% (inactive)
4 | CCOC(=O)c1cc(C(=O)OCC)c(C)nc1C | 106% (inactive)
5 | NC(=O)N/N=C\c1ccc([N+](=O)[O-])o1 | 117% (inactive)
6 | Cc1ccc(NC(=O)c2sc3nc4c(cc3c2N)C(=O)CCC4)cc1Cl | 109% (inactive)
7 | COc1ccc(-n2c(COc3ccc(F)cc3)n[nH]c2=S)cc1 | 96.8% (inactive)
8 | COc1ccccc1-[n+]1cc(-c2ccc(-c3ccccc3)cc2)n2c1CCCCC2 | 20% (inactive)
9 | Nc1cc(C(=O)O)cc(C(=O)O)c1 | 102% (inactive)
10 | CN(C)c1nc(-c2cccs2)n2nc(-c3ccco3)cc2n1 | 106% (inactive)
11 | O=C(Nc1cccc(-n2ccc3c(NC(=O)c4ccccc4)nccc32)c1)c1ccc(N2CCOCC2)c(C(F)(F)F)c1 | 27% (inactive)
12 | CNC(=O)c1c(NC(=O)c2ccc(C(C)C)cc2)sc2c1CCC(=O)C2 | 17.6% (inactive)
13 | CC(CN1CCN(CC(C)Nc2ccnc3cc(Cl)ccc23)CC1)Nc1ccnc2cc(Cl)ccc12 (stereo unspecified) | 20.7% (inactive)
14 | Cc1c2c(cc3c1[nH]c1ccccc13)C=NCC2 | 99.7% (inactive)
15 | CC(C)c1ccc2c(c1)CCC1C2CCCC1(C)NCc1ccccc1 (stereo unspecified) | 32.6% (inactive)
16 | CC1(C)OC2OC3C(CN)OC(c4ccccc4)OC3C2O1 (stereo unspecified) | 125% (inactive)
